The record followed here is PubChem BioAssay AID720526 (National Center for Advancing Translational Sciences (NCATS), 2013).

Structures are written as SMILES. Records with an inconclusive call do not appear. A call without a number means that no potency is given here. Calls of active or inactive are those of the source. The call rests on the fitted dose curve; in most records, active means well fitted activation curve with a large enough effect; inconclusive means small, poorly fitted or top-dose-only effect; inactive means no such curve, though single readings can be large or run the other way.

A short description of this experiment: qHTS Assay for NPC1 Promoter Activators: Hit Validation Using Renila Luciferase Read-Out for NPC1. In short, it runs like this: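 Luciferase reporter read-out: promoter activation measured by luminescence after 10 min with detection reagent at room temperature. Cells were Huh7 with a stable NPC promoter-luciferase construct, treated 24 h at 37 deg C.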
Potency means the concentration at half of the fitted maximal effect.

For the compound `Cc1ccc(C(=O)Nc2nnc(S(=O)(=O)N3CCOCC3)s2)cc1`, the Potency result was “inactive”.

`COc1ccc(-c2cc(C(=O)Nc3ccccc3F)on2)cc1`: the Potency entry was “inactive”. The value for `NC(=O)C(=O)NN=C1C2CC3CC(C2)CC1C3` was “inactive”; that for `CCCC(C)NC(=O)c1ccc(OCc2ccc(Cl)cc2)c(OC)c1` (stereo not drawn) was “inactive”; that for `O=C(CCS(=O)(=O)c1ccccc1)Nc1ccc(-c2nc3ccccc3s2)cc1` was “inactive”. On to `COc1ccc(-c2nnc(SCC(=O)/C(C#N)=C(\C)N)o2)cc1`, for which the Potency entry is “inactive”. In the case of `CCC1CCCCN1CCCNC(=O)c1ccc2nc(N3CCCCC3)sc2c1` (stereo not drawn), the Potency entry was “inactive”. For `CC(=O)Nc1nnc(SCC(=O)NCCOc2ccccc2)s1`, the Potency result was “inactive”. In the case of `O=C(CCc1cccc(Cl)c1)NC1CCCN(Cc2ccccc2F)C1` (stereo not drawn), the Potency entry was “inactive”. For `O=C(CSc1nnc(-c2ccccc2)o1)Nc1ccccc1F`, the Potency entry is “inactive”.

Consider `COc1ccc(NC(=O)CCCN2C(=O)C(c3ccccc3)Oc3cccnc32)cc1OC` (stereo not drawn), for which the Potency entry is “inactive”.

`O=C(NC(=S)Nc1ccc(CN2CCCCC2)cc1)c1cc2ccccc2o1`: the Potency result was “inactive”. As for `Cc1ccc(NC(=O)c2cccc(N3C(=O)CCC3=O)c2)nc1`, the Potency entry was “inactive”. As for `CC1CC(C)CN(CC(=O)N2CCOCC2)C1` (stereo not drawn), the Potency entry was “inactive”.

Regarding `CCCN(CCC)CCCNC(=O)c1cc2cc3ccc(Cl)cc3nc2o1`, the Potency result was “inactive”. Consider `COc1ccccc1C(=O)Nc1nnc(SCC(=O)NC2CCCC2)s1`, for which the Potency entry was “inactive”.

`COc1ccc(S(=O)(=O)NC(C(=O)NCCc2ccccn2)C(C)C)cc1` (stereo not drawn): the Potency result was “inactive”. With `COCCNC(=O)Cn1nc(-c2ccccc2)c2ccccc2c1=O`, the Potency entry was “inactive”.

For the compound `Cc1ccc(C(=O)c2cn[nH]c2-c2ccccc2O)cc1`, the Potency entry is “inactive”. As for `O=C(CCCn1c(=O)oc2ccccc21)N1CCN(c2ccccn2)CC1`, the Potency result was “inactive”.

For `Cc1ccc(S(=O)(=O)/N=C2\C=C(Nc3cccc(C(=O)O)c3)C(=O)c3ccccc32)cc1`, the Potency result was “inactive”. As to `CCCCCCOc1ccc(OC(=O)c2cccnc2)cc1`, the Potency is 1.84 µM (active). For `CC(=O)Nc1ccc(-c2csc(Nc3ncccn3)n2)cc1` the value was “inactive”; for `O=C(Nc1nc2ccc(F)cc2s1)c1ccc(N2CCCC2=O)cc1`, “inactive”. Turning to `CC1=C(C(=O)OC2CCCC(C)C2)C(c2ccccc2)NC(=O)N1` (stereo not drawn), the Potency result was “inactive”. On to `Cc1c(C(O)CN2CCN(Cc3ccc4c(c3)OCO4)CC2)c2ccccc2n1C` (stereo not drawn), for which the Potency result was “inactive”.

As to `COC(=O)Nc1nc2ccc(Br)cc2s1`, the Potency entry is “inactive”. On to `COc1cccc(CNC(=O)CN(c2cc(C)cc(C)c2)S(=O)(=O)c2c(C)noc2C)c1`, for which the Potency result was “inactive”. For `Nc1ccccc1C(=O)N/N=C1/C2CN3CCN(C2)CC1(Cc1ccccc1)C3`, the Potency entry is “inactive”. Consider `O=C(/C=C/c1ccco1)NCC1OCCc2ccccc21` (stereo not drawn), for which the Potency result was “inactive”.

In the case of `S=C1NCN(CCc2ccccc2)CN1Cc1ccccc1`, the Potency result is “inactive”. For `CC(=O)Nc1ccc(NC(=O)COc2ncnc3ccccc23)cc1` the value was “inactive”.

As for `Cc1ccc(CNC(=O)Nc2ccc(C)cc2)cc1`, the Potency entry was “inactive”. The value for `O=S(=O)(c1cccs1)N1CCN(c2ncccn2)CC1` was “inactive”.

As for `CCN(CC)S(=O)(=O)c1ccc(NCc2ccccn2)nc1`, the Potency result is “inactive”. The value for `O=[N+]([O-])c1cnccc1Nc1ccc(F)cc1` was “inactive”; that for `Cc1ccc(C2C3=C(CC(C)(C)CC3=O)N(CCN3CCOCC3)C3=C2C(=O)CC(C)(C)C3)cc1` was 16.4 µM (active); that for `Cc1ccc(S(=O)(=O)/N=C(/Nc2ccccn2)c2ccc(Cl)cc2)cc1` was 11.6 µM (active).
